Bioassay records from PubChem.
The full list was thinned out, with hits kept by preference.
HT1080 IDH1KD tx: HT-1080 IDH1 knockdown cell toxicity (counter line). 360,000 compounds, 2% hits. Potency, µM (series often up to 46.1 µM), without a hit: at the top dose activity, negative = toxicity, hits mostly cytotoxic. HT-1080 IDH1 knockdown viability, ATP luminescence, 48 h;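 further: potency means the concentration at half of the fitted maximal effect; 0% = DMSO wells and -100% = cell-free medium wells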
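Knockdown cells (IDH1KD HT-1080) received compounds 2 h after plating at 750 cells/well and were kept 48 h at 37 °C in 5% FBS RPMI. A CellTiter-Glo luminescence read gave % activity for curve fitting.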
IL-1B inflam inh: inhibitors of inflammasome signaling (IL-1 beta secretion) | 360,000 compounds, 4.7% hits | THP-1 LPS/ATP IL-1B secretion, AlphaLISA, 16 h; active compounds read low | AID 743279 | activity change, % at 57.5 µM; in the data active means activity change below about -50%; inconclusive means mostly about -30% to -49%
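Secreted IL-1B measured by AlphaLISA bead assay after 16 h compound exposure of THP-1 cells; compounds (final up to 57.5 uM) added 1 h before LPS (250 ng/mL) and ATP (1.25 mM) stimulation; lower signal means less secretion.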
TDP1 cell noCPT: qHTS for Inhibitors of human tyrosyl-DNA phosphodiesterase 1 (TDP1): qHTS in cells in absence of CPT; DT40 Tdp1-/- hTDP1 cells, no CPT, ATP luminescence, 48 h; Potency, µM (highest dose often 46.2 µM), for the others: top-dose activity change, negative = growth inhibition, hits mostly inhibitors; 420,000 compounds, 15% hits; further: potency means the concentration at half of the fitted maximal effect; nearly all actives have a fitted effect of over 55% in size
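Stably hTDP1-transfected Tdp1-null chicken DT40 cells were treated with library compounds minus camptothecin and grown for at least 48 hr at 37 °C, after which cellular ATP was quantified by luminescence.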
DT40 TDP1 CPT: DT40-hTDP1 cell growth loss with CPT | chicken DT40 Tdp1-/-;hTDP1 cells + 20 nM CPT, ATP luminescence, 48 h | Potency, µM (series often up to 46.2 µM), inactives show at the top dose activity change, negative = growth inhibition, most hits filed as inhibitors | 420,000 compounds, 12% hits | AID 686979; further: potency means the concentration at half of the fitted maximal effect; nearly all actives have a fitted effect of over 55% in size
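Chicken DT40 Tdp1-/- cells stably complemented with human TDP1 were seeded at 400 cells/well in medium containing 20 nM camptothecin, exposed to pin-transferred compounds, and grown at 37 °C for at least 48 hr. Viability was read as ATP luminescence.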
HT1080-NT tox: kills 2HG-producing HT-1080-NT fibrosarcoma cells | HT-1080-NT fibrosarcoma viability, CellTiter-Glo ATP luminescence, 48 h | Potency, µM (doses to about 46.1 µM), for inactives: at the top dose activity, negative = less viability, most hits filed as cytotoxic | AID 686970 | 360,000 compounds, 1.6% hits;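 further: NT is the 2HG producing partner of a matched IDH1 knockdown line; potency means the concentration at half of the fitted maximal effect; 0% = DMSO-treated cells and -100% = media-only wells without cells; nearly all actives have a fitted effect of over 55% in size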
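Fibrosarcoma NT cells, 750 per well in 5% FBS RPMI, were exposed to compound for 48 hours. Viability: CellTiter-Glo luminescence.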
ALOX12 inh: ALOX12 (human) lipoxygenase inhibition. Potency, µM (top dose mostly 108 µM), for the others: top-dose activity change, negative = inhibition, actives largely listed as inhibitors. 580,000 compounds, 1.1% hits. purified 12hLO, xylenol orange hydroperoxide absorbance. AID 1671190. P18054; further: potency means the concentration at half of the fitted maximal effect
Target sequence (P18054 whole entry, looked up): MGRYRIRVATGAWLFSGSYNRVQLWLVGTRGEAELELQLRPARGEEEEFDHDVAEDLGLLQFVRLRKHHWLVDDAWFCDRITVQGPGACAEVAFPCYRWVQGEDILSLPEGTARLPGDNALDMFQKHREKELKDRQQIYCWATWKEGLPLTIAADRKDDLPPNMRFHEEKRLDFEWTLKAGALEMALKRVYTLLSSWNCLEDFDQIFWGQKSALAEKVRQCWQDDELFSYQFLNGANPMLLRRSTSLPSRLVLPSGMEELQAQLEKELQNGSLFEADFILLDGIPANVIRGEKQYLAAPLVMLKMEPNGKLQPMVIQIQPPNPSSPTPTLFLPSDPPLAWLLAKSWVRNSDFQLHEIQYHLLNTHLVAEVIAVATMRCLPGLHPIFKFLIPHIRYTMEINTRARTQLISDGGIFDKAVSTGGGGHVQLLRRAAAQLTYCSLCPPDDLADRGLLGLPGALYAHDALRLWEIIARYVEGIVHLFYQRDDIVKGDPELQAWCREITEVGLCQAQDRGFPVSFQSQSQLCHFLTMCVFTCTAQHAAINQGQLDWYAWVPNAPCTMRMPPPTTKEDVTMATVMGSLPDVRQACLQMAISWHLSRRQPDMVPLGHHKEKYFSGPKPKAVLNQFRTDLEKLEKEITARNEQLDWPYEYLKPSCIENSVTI
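Purified human 12hLO (150 nM final) in 25 mM Hepes, 0.01% Triton X-100, pH 7.0 was preincubated 15 min at room temperature with compound. Then 40 uM arachidonic acid was added, 30 min. Hydroperoxide was read by Fe-XO absorbance ratio 573/405 nm.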
* marks the source's active call; other numbers are inactive results; ? = inconclusive; · = no result given; [ ] = another dose, or the depositor's remark. Unless noted, the call rests on the fitted dose curve; in most records, active means well fitted curve in the direction sought with a large enough effect; inconclusive means small, poorly fitted or top-dose-only effect, or another doubt; inactive means no such curve, though single readings can be large; an effect the other way counts as inactive or inconclusive. Unless noted, on the % scale 0 is the no-effect control and ±100 the full control effect.

SMILES	HT1080 IDH1KD tx	IL-1B inflam inh	TDP1 cell noCPT	DT40 TDP1 CPT	HT1080-NT tox	ALOX12 inh
CC(=O)O[C@]1(C(C)=O)CC[C@H]2[C@@H]3C=C(Cl)C4=CC(=O)[C@@H]5C[C@@H]5[C@]4(C)[C@H]3CC[C@@]21C	0%	-4	21µM*	?	-15%	-9%
C[C@H]1CCC(=O)N([C@H](CN=[N+]=[N-])Cc2ccccc2)CC1	-3%	-5	?	-9%	0%	-1%
CN(C(=O)COC(=O)c1ccccc1Nc1ccccc1)c1c(N)n(Cc2ccccc2)c(=O)[nH]c1=O	?	-63*	16µM*	?	?	?
Cn1c(=O)n(CCCc2ccccc2)c(=O)c2c1nc1n2CCN1c1ccccc1	·	·	6.5µM*	7.3µM*	·	-18%
COc1ccc(-c2ccc3nccn3c2)cc1	3%	0	?	-19%	9%	-15%
CC(C)Oc1cccc(C2CC(=O)Nc3cc4c(cc32)OCO4)c1 (stereo not given)	·	·	2.6µM*	2.6µM*	·	?
Cc1cnc(C(=O)NCC23CCC=C2N(C)C(=O)CC3)cn1 (stereo not given)	·	·	·	·	·	5%
CC1CC(C)CN(C(=O)c2ccc(S(=O)(=O)N3CC(C)CC(C)C3)cc2)C1 (stereo not given)	-1%	-77*	18µM*	23µM*	-12%	-6%
Cc1ccc(S(=O)(=O)N2CCN(c3nc(-c4cccnc4)nc4ccccc34)CC2)cc1C	·	·	·	·	·	2%
Cc1ccc(OC(F)F)c(NC(=O)Nc2cccc(C(F)(F)F)c2)c1	?	-99*	?	13µM*	?	-7%
O=C(Cn1ncc2ccccc2c1=O)Nc1ccc(F)c(F)c1F	·	·	·	·	·	-27%
COc1ccc2nc(NC(=O)c3cccc(OCc4c(C)noc4C)c3)sc2c1	?	-26	2.9µM*	3.3µM*	?	-3%
COC(=O)N1C(=O)[C@](c2ccc(OC)cc2)(C(C)C)N1C(=O)OC	0%	-92*	16µM*	21µM*	-3%	-48%
COc1cccc(-c2ccc(NC(=O)C3CCCN(Cc4ccco4)C3)cc2)c1 (stereo not given)	5%	-80*	16µM*	?	-3%	-20%
CCn1cnc2cc(NC(=O)c3cccs3)ccc21	-4%	-18	-2%	-12%	-1%	6%
CCOC(=O)C1CCCN(C(=O)c2ccc3nc(-c4ccc(OC)c(OC)c4)c(-c4ccc(OC)c(OC)c4)nc3c2)C1 (stereo not given)	-14%	-8	?	29µM*	-17%	-10%
Cc1ccc2c(c1)N(C(=O)CCC(=O)NCCCN1CCN(C)CC1)CCO2	-2%	12	-26%	0%	-1%	-10%
CC(C)CNC(=O)NC(=O)COC(=O)c1ccccc1Sc1ccc(C(F)(F)F)cc1[N+](=O)[O-]	-2%	49	?	29µM*	-6%	-27%
COCC(C)n1c(C)cc(C(=O)COC(=O)c2c(C)nn(-c3ccccc3)c2C)c1C (stereo not given)	-3%	-56*	?	?	-1%	-21%
COC(=O)c1ccccc1NC(=O)CCCn1nc([N+](=O)[O-])c(Br)c1C	1%	21	-20%	15µM*	-4%	-11%
CC1=NN(c2ccccc2)C(=O)/C1=C/N(C)C	-6%	9	4%	?	-11%	-15%
O=C(NCc1noc2ccccc12)Nc1ccc(F)cc1F	·	·	-69%	16µM*	·	-21%
COc1cc(NC2=CC(=O)CC(C)(C)C2)cc(OC)c1	8%[9.24 µM]	15	-7%	?	5%	18%
CCCCCCn1c(=O)n2n(c1=O)[C@@H]1CN(S(=O)(=O)c3ccc(C)cc3)C[C@]1(O)[C@@H](OC(=O)NCC1CCCCC1)C2	?	?	16µM*	?	?	-28%
C[C@H]1CN=C(Nc2ccccc2)N1CC1CCCCC1	3%	-4	?	?	-3%	-7%
SMILES	HT1080 IDH1KD tx	IL-1B inflam inh	TDP1 cell noCPT	DT40 TDP1 CPT	HT1080-NT tox	ALOX12 inh
c1ccc2c(c1)ncn2CCCOc1ccc2c(c1)CCC2	?	-53*	21µM*	?	?	2%
CC1(C)CC(NC(=O)CCc2ccsc2)CC(C)(C)N1	·	·	·	·	·	-12%
CN1CCC(=O)N([C@H](CSc2ccc(Br)cc2)Cc2ccccc2)CC1	-3%	?	?	21µM*	-11%	-19%
COc1cc(C(=O)NCC(=O)NCCN2C(=O)S/C(=C\c3ccccc3Cl)C2=O)cc(OC)c1OC	-9%	-1	18µM*	18µM*	-2%	-8%
Cc1ccccc1-c1cc(C(=O)Nc2sc(C(=O)OC(C)C)c(C)c2C#N)c2ccccc2n1	?	-27	21µM*	23µM*	?	0%
Cc1ccc(-c2nn(C(C)(C)C)c3ncnc(NS(=O)(=O)c4ccc([N+](=O)[O-])cc4)c23)cc1	-21%	0	18µM*	21µM*	-22%	-28%
O=c1oc2cccnc2n1CCS(=O)(=O)c1ccc(F)cc1	-3%	-66*	-18%	-4%	-11%	15%
O=C(Cn1c(=O)oc2ccccc21)N[C@@H]1CCOC[C@H]1Oc1ccccn1	·	·	·	·	·	22%
CN(Cc1ccccc1)C(=O)COC(=O)C12CC3CC(CC(Br)(C3)C1)C2	-4%	-2	?	26µM*	2%	1%
NCCCN(Cc1ccc(Cl)c(Cl)c1)c1ccc(Br)cn1	11µM*	·	5µM*	3.5µM*	?	·
c1cncc(CSc2ccc(-c3ccc4c(c3)OCO4)nn2)c1	?	-51*	16µM*	?	-23%	-8%
CC(C)CNC(=O)C(C)(C)Oc1nn(C(C)C)c2ccc(CN3CCOCC3)cc12	·	·	·	·	·	49%[176 µM]
Cc1c(CC(=O)NCCc2ccc(Cl)cc2)c(=O)oc2c(C)c(O)ccc12	·	·	·	·	·	-7%
COc1ccc(OC)c(C2CCCN2C(=O)CSc2n[nH]c(-c3ccccc3)n2)c1 (stereo not given)	·	·	·	·	·	-37%
